# Assay outcomes (PubChem BioAssay)
# Anesthetic bind = binds horse apoferritin like a general anesthetic; apoferritin/1-aminoanthracene competitive binding, fluorescence; Potency, µM (top dose mostly 77.5 µM), without a hit: at the top dose activity change, negative = displacement, actives largely listed as inhibitors; 0.074% of 350,000 active; AID 485281; also: potency is read from the fitted curve at half-maximal effect; % is scaled to controls: 0 for no effect and ±100 for the full control effect; nearly all actives have a fitted effect of over 20% in size
# Target sequence (P02791 2-175 limits assumed): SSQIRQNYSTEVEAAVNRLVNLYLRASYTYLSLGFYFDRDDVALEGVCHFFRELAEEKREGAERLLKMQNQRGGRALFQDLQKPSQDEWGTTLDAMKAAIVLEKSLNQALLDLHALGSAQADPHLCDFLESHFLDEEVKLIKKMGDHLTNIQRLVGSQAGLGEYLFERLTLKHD
#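 Steps: apoferritin (10 uM) was premixed with half-saturated 1-AMA in PBS, compounds were pin-transferred, plates stood 10 min at room temperature, fluorescence was read at 380/535 nm, and curves were fitted with a Hill equation.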
# Nrf2 block = blocks Nrf2 signaling; A549 ARE-Fluc reporter, luciferase luminescence, 18-24 h; Potency, µM (top dose mostly 46 µM), for the others: top-dose activity change, negative = inhibition, actives largely listed as inhibitors; 2.1% of 360,000 active; AID 504444; also: potency is read from the fitted curve at half-maximal effect; % is scaled to controls: 0 for no effect and ±100 for the full control effect; nearly all actives have a fitted effect of over 60% in size
#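 Cells were seeded and rested 2 h, then exposed to compounds for 18-24 h. CellTiter-Fluor was read first as a viability measure. BugLite was added 15 min before the final luminescent read of ARE-luciferase activity in A549 cells.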
# A549 tox-1 = kills or reduces viability of A549 cells in Nrf2 counter-screen. AID 504648. 0.16% of 390,000 active. Potency, µM (titrated, usually from 46 µM), inactives show top-dose activity change, negative = cytotoxicity, hits mostly inhibitors. A549 ARE-Fluc cells, CellTiter-Fluor viability, 18-24 h; also: potency is read from the fitted curve at half-maximal effect; % is scaled to controls: 0 for no effect and ±100 for the full control effect
#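 A549 ARE_Fluc cells in 5% FBS OPTI-MEM were exposed to compounds in concentration-response for 18-24 h at 37 deg C. Viability was read by CellTiter-Fluor fluorescence (Ex 405/Em 525) after 30 min, before the luciferase read.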
# Nrf2 activator = activates Nrf2 signaling. AREc32 ARE-luciferase reporter (MCF7-derived line), luminescence, 24 h. Potency, µM (series often up to 46.1 µM), for the others: at the top dose activation, hits mostly activators. 0.31% of 410,000 active. AID 624171; also: potency is read from the fitted curve at half-maximal effect; % of control where 0% means no effect; nearly all actives have a fitted effect of over 65% in size
#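 Reporter line AREc32 (ARE-Fluc), seeded overnight in OPTI-MEM with 5% FBS; compound pin-transferred, 24 hr at 37 deg C, 5% CO2; luminescent read-out.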
# IDH1 R132H inh = inhibitors of human mutant IDH1 R132H; O75874; IDH1-R132H enzyme, NADPH consumption, diaphorase/resazurin fluorescence; Potency, µM (titrated, usually from 76.6 µM), without a hit: at the top dose activity change, negative = inhibition, most hits filed as inhibitors; 0.093% of 390,000 active; AID 602179; also: potency is read from the fitted curve at half-maximal effect; % is scaled to controls: 0 for no effect and ±100 for the full control effect; nearly all actives have a fitted effect of over 65% in size
# Target sequence (O75874 whole entry R132H, stated change not applied): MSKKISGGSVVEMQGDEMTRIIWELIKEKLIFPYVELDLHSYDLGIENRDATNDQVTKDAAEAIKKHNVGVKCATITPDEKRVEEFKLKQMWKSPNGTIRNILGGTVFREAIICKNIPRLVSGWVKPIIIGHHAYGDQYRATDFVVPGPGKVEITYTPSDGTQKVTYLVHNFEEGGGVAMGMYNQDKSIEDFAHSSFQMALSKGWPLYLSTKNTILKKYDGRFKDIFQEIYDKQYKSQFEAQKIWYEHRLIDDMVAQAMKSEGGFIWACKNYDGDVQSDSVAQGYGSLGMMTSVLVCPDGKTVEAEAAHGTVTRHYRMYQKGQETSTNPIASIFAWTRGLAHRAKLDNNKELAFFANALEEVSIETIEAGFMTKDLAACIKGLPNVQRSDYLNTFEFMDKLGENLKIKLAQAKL
#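 IDH1-R132H (0.5 ug/mL) preincubated 30 min with compound, then NADPH (0.016 mM) and alpha-KG (2 mM) added; 80 min at RT, pH 7.5. Remaining NADPH coupled via diaphorase/resazurin to fluorescence (540/590 nm); concentration-response curves normalized to no-enzyme control.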
# Giardia killer = kills Giardia lamblia. Giardia lamblia trophozoite viability. activity change, % at 7.66 µM, hits read low. 0.15% of 340,000 active. AID 540267; in the data active = activity change below about -80%; inconclusive = between about -30% and that limit;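 also: parasites exposed to compound for two days anaerobically before the ATP read; % is scaled to controls: 0 for no effect and ±100 for the full control effect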
#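 Killing of trophozoites was scored by loss of ATP luminescence after a 48 hrs anaerobic exposure to compounds at 37 deg C, using 100 cells per well.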
# FLuc enzyme inh = firefly luciferase inhibition, Nrf2 hit validation; shares compounds with Nrf2 block; purified firefly luciferase, luminescence inhibition; Potency, µM (highest dose often 57.5 µM), without a hit: top-dose activity change, negative = inhibition, hits mostly inhibitors; 4% of 1,400 active; also: potency is read from the fitted curve at half-maximal effect; % is scaled to controls: 0 for no effect and ±100 for the full control effect; nearly all actives have a fitted effect of over 65% in size
# A549 tox-2 = A549 cytotoxicity, Nrf2 inhibitor counterscreen; Potency, µM (top dose mostly 46.1 µM), without a hit: at the highest dose activity change, negative = cytotoxicity, most hits filed as inhibitors; AID 720523; shares compounds with Nrf2 block; A549 ARE-Fluc cells, cytotoxicity counterscreen; 2% of 1,400 active;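 also: potency is read from the fitted curve at half-maximal effect; cells exposed to compounds for 18 to 24 hours; % is scaled to controls: 0 for no effect and ±100 for the full control effect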
# ARE-Fluc inh = confirmation of Nrf2 inhibitors in A549 ARE reporter cells; Potency, µM (top dose mostly 46.1 µM), for inactives: top-dose activity change, negative = inhibition, most hits filed as inhibitors; shares compounds with Nrf2 block; A549 ARE-firefly luciferase reporter, luminescence; 74% of 1,400 active; AID 720524; also: potency is read from the fitted curve at half-maximal effect; % is scaled to controls: 0 for no effect and ±100 for the full control effect; nearly all actives have a fitted effect of over 65% in size
# The depositor's hits bear a star; ? = inconclusive; / = not tested or not shown; [ ] = another dose, or the depositor's remark. Most compounds without a hit are left out; they make up all but 2.3% or so of the library. Unless noted, calls follow the shape of the dose curve; as a rule, active = well fitted curve in the direction sought with a large enough effect; inconclusive = small, poorly fitted or top-dose-only effect, or another doubt; inactive = no such curve, though single readings can be large; an effect the other way counts as inactive or inconclusive.
SMILES,Anesthetic bind,Nrf2 block,A549 tox-1,Nrf2 activator,IDH1 R132H inh,Giardia killer,FLuc enzyme inh,A549 tox-2,ARE-Fluc inh
COc1ccc(S(=O)(=O)NCc2cccnc2)cc1Br,-8%,7.3µM*,-7%,0%,-2%,16,3%,-3%,?
NCC(=O)Nc1cccc(-c2nn3c(=O)cc(N4CCNCC4)nc3s2)c1,/,11%,-1%,/,/,/,/,/,/
Cc1cc(=O)n(Cc2ccccc2)c(O)c1C#N,-7%,-9%,4%,0%,19%,-7,/,/,/
Cc1ccccc1Cn1c(=O)n(CCCCCC(=O)NCc2ccc3c(c2)OCO3)c(=O)c2sccc21,-1%,4%,-3%,0%,-5%,/,/,/,/
Cn1c(=O)n(-c2ccc(C(C)(C)C#N)cc2)c2c3cc(-c4cnc5ccccc5c4)ccc3ncc21,/,/,/,/,/,/,0%,?,0.92µM*
NC(=O)CC(NC(=O)c1ccccc1)c1ccc(N2CCN(c3ccccc3)CC2)c([N+](=O)[O-])c1 (stereo unspecified),?,?,-5%,-1%,-8%,24,/,/,/
Cc1ccc(C)c(N2CCN(C(=O)CCc3nc(-c4ccccc4C(F)(F)F)no3)CC2)c1,/,-1%,-4%,5%,8%,-17,/,/,/
Cc1ccc(-n2c(-c3ccc(Br)cc3)c[n+]3c2CCc2ccc4cccnc4c2-3)cc1,?,2.9µM*,-22%,6%,0%,4,-10%,?,5.8µM*
CCOc1ccc(S(=O)(=O)Nc2cnc3ccccc3c2)cc1,4%,4.1µM*,-11%,0%,-5%,-16,0%,0%,6.5µM*
COc1ccc(S(=O)(=O)c2cc3cc(OC)ccc3oc2=O)cc1,49%,9%,-5%,12%,0%,/,/,/,/
CN(CC(=O)Nc1ccc(OC(F)(F)F)cc1)C(=O)c1ccc(N2CCCC2=O)cc1,/,2.9µM*,-6%,0%,9%,-6,2%,1%,5.2µM*
COc1cc(NC(=O)CSc2nc3nc(C)c(Cc4ccc(C)cc4)c(C)n3n2)cc(OC)c1,-4%,/,-12%,-1%,0%,/,/,/,/
COC(=O)NC(CC(C)=O)c1ccc2c(c1)OCO2 (stereo unspecified),-8%[15.3 µM],/,/,/,/,/,/,/,/
CC1Cc2ccccc2N1c1ncnc(N)c1[N+](=O)[O-] (stereo unspecified),-16%,4.6µM*,-14%,-2%,15%,?,2%,-25%,8.2µM*
O=S(=O)(c1ccccc1Cl)N1CCCC1c1nc(-c2ccc(Cl)cc2)no1 (stereo unspecified),0%,5.8µM*,-15%,2%,6%,-5,-8%,10%,13µM*
O=C(CCCc1nc(-c2ccc(Cl)cc2)no1)NC1CCCCC1,-9%,3.7µM*,-15%,0%,2%,12,0%,-1%,/
C=CC[C@@H]1C=C[C@@H](O/N=C2/C[C@@H](O)[C@@H](O)[C@@H]3[C@@H]4C(=O)N(CC)C(=O)[C@H]4CC[C@@H]23)[C@@H](CO)O1,-10%[15.3 µM],/,/,/,/,/,/,/,/
Cc1n[nH]c2ccc([N+](=O)[O-])cc2c1=O,/,/,/,-1%,-6%,/,/,/,/
CSC(=S)NN=C(C)c1cccc(C)n1,/,4.1µM*,?,26%,-2%,-1,?,-26%,/
CSc1nc2sc3c(c2c(=O)n1-c1ccc(C)cc1)CCCC3,-11%,11%,-1%,4%,-8%,/,/,/,/
O=C(NC(=S)Nc1ccc(Cc2ccncc2)cc1)c1ccc(F)cc1,?,5.8µM*,0%,4%,3%,6,-17%,7%,?
Cc1ccc(/C=C2/Sc3ccccc3N(CC(=O)NCC3CCCO3)C2=O)cc1 (stereo unspecified),-7%,3%,-7%,0%,-10%,31,/,/,/
CC(=NN1CC(=O)NC1=O)c1ccc([N+](=O)[O-])o1,/,?,-18%,15%,8%,?,/,/,/
O=NNc1nc2ccccc2n1Cc1ccccc1,-20%,6.5µM*,?,0%,1%,-6,-20%,-24%,6.5µM*
N#Cc1c(C(F)(F)F)cc(-c2cccs2)nc1SCc1ccc(F)cc1,-6%,11%,5%,3%,13%,/,/,/,/
SMILES,Anesthetic bind,Nrf2 block,A549 tox-1,Nrf2 activator,IDH1 R132H inh,Giardia killer,FLuc enzyme inh,A549 tox-2,ARE-Fluc inh
O=C(COC(=O)c1ccc[nH]c1=O)Nc1ccc(N2CCCCC2)cc1,/,2.3µM*,-1%,-3%,-2%,?,11µM*,-1%,4.1µM*
COc1ccc(SCC(O)Cn2c3ccccc3c3ccccc32)c(OC)c1 (stereo unspecified),/,/,/,7%,/,/,/,/,/
Cc1nnc(SC(C)C(=O)Nc2ccc(Cl)cn2)n1Cc1ccccc1 (stereo unspecified),-13%,9.2µM*,?,0%,4%,27,-1%,-2%,?
CCOc1ccccc1C1C(C#N)=C(SCC(=O)OC)NC(=O)C1C(=O)OC (stereo unspecified),-12%,-12%,-3%,-1%,11%,7,/,/,/
NS(=O)(=O)c1ccc(CCNc2ncnc3sccc23)cc1,-7%,1.6µM*,-25%,0%,4%,-21,-1%,2%,?
Nc1c(C(=O)NCCc2ccccc2)sc2nc(N3CCOCC3)c3c(c12)CCCC3,5%,?,3%,0%,-9%,-14,/,/,/
Cc1cc2oc(=O)cc(CSc3nnc(-c4cccs4)o3)c2cc1C(C)C,?,8.2µM*,?,0%,2%,-7,-2%,-2%,?
COc1ccccc1CCNC(=O)c1nc(-c2cccs2)no1,-16%,?,15%,4%,9%,-14,/,/,/
